APP transl inh: APP translation inhibition; SH-SY5Y APP 5'UTR-luciferase reporter, luminescence; inhibition, % at 2 µM; actives 0.82% (n = 190,000); AID 1285;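 active = inhibition above a set limit, derived from the sample mean plus 3 SD, cut at about 45% in these data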
aSyn UTR inh: 5' untranslated region of α-synuclein, MLPCN primary screen; alpha-synuclein 5'UTR reporter, inhibitor activity; inhibition, % (tested at 7.5 µM); actives 0.82% (n = 300,000); AID 1813; in the data active = inhibition above about 60%;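 note: H4 neuroglioblastoma cells stably carrying SNCA 5'UTR luciferase fusion; 0% = DMSO wells and 100% = positive control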
KLF5 inh: inhibitors of KLF5 expression; AID 1700; DLD-1 KLF5 promoter-luciferase reporter, luminescence; actives 0.23% (n = 290,000); inhibition, % at 5 µM;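 active = inhibition above a per-plate limit of that plate's mean compound inhibition plus 3 SD, cut at about 60% in these data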;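 note: 0% = DMSO wells and 100% = LY294002 at 200 µM; higher means less KLF5 promoter-driven luciferase light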
IEC-6 cytotox: counter-screen for KLF5 inhibitors: cytotoxicity in IEC-6 cells | IEC-6 cytotoxicity, luminescence viability | inhibition, % at 5 µM | actives 0.78% (n = 290,000); in the data active = inhibition above about 22%;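 note: 0% = plate median of test compound wells and 100% = cytotoxic reference compound wells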
Ba/F3 V617F tox: loss of viability in JAK2V617F-driven Ba/F3 cells; Ba/F3 EpoR-JAK2V617F viability, ATP luminescence; actives 1.1% (n = 220,000); AID 1446; inhibition, % at 5.6 µM;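 active = inhibition above the campaign mean plus 3 SD over all tested compounds, cut at about 24% in these data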;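 note: cytokine-independent growth of Ba/F3 cells driven by EpoR plus mutant JAK2; 0% = DMSO-treated cells and 100% = JAK inhibitor I control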
BaF3 tox: reduces parental Ba/F3 cell viability, JAK2V617F counter-screen | CellTiter-Glo ATP luminescence | inhibition, % at 5.6 µM | actives 1.1% (n = 220,000) | AID 1486;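 active = inhibition above a per-campaign cutoff, the mean inhibition of all tested compounds plus 3 SD, cut at about 27% in these data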;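 note: 0% = DMSO wells and 100% = JAK Inhibitor I control wells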
Starred values were filed as active, the others as inactive. In the library only some 2.1% were active in any assay of this set; here they are far more common.

Screening COc1ccc(-c2c/c(=N\c3nc(-c4ccccc4)c(C)s3)c3ccccc3o2)cc1O returned APP transl inh -1, aSyn UTR inh 75*, KLF5 inh 4, IEC-6 cytotox -5, Ba/F3 V617F tox -7 and BaF3 tox 0.
Cc1ccc(-c2cc(-c3ccccc3)no2)c(O)c1 was read as APP transl inh -276, aSyn UTR inh -16, KLF5 inh -155, IEC-6 cytotox -8, Ba/F3 V617F tox -2 and BaF3 tox 2.
CNC(=S)Nc1ccc(Br)cc1 was read as APP transl inh 4, aSyn UTR inh -35, KLF5 inh -6, IEC-6 cytotox 6, Ba/F3 V617F tox 0 and BaF3 tox 7.
Screening CC(Oc1cccc2c1OC(C)(C)C2)C(=O)O (centres undefined) returned APP transl inh 67*, aSyn UTR inh -4, KLF5 inh -41, IEC-6 cytotox 0, Ba/F3 V617F tox 0 and BaF3 tox 0.
`CCOC(=O)C1=C(C)N=c2s/c(=C\c3ccc(O)c([N+](=O)[O-])c3)c(=O)n2C1c1ccccc1OC` (centres undefined) gave aSyn UTR inh 5, KLF5 inh -3 and IEC-6 cytotox -12.
For O=C(Nc1cc(Cl)ccc1-n1cncn1)c1ccc([N+](=O)[O-])s1 the results were aSyn UTR inh -10, KLF5 inh -17 and IEC-6 cytotox 20.
For CCCCC(Nc1ncnc2ccccc12)C(=O)O (centres undefined) the results were APP transl inh -3, aSyn UTR inh -4, KLF5 inh -42, IEC-6 cytotox 0, Ba/F3 V617F tox -2 and BaF3 tox 4.
For O=C(C[n+]1ccc(/C=N/O)cc1)NC1CCCCC1 the results were APP transl inh 19, aSyn UTR inh -13, KLF5 inh -27, IEC-6 cytotox -3, Ba/F3 V617F tox 1 and BaF3 tox 9.
`O=C(OCCN1C(=O)c2cccc3c(N4CCOCC4)ccc(c23)C1=O)c1ccc(Cl)cc1` gave APP transl inh 50*, aSyn UTR inh 53, KLF5 inh -2, IEC-6 cytotox -4, Ba/F3 V617F tox -2 and BaF3 tox 4.
For O=C1CCNc2cc3ccccc3cc21 the results were APP transl inh 5, aSyn UTR inh 78*, KLF5 inh 3, IEC-6 cytotox 16, Ba/F3 V617F tox 7 and BaF3 tox 17.
COc1cc(/C=N/NC(=O)CSc2cc(C)c(Br)cc2C)ccc1O was read as APP transl inh -16, aSyn UTR inh 2, KLF5 inh -11, IEC-6 cytotox 13, Ba/F3 V617F tox -1 and BaF3 tox 3.
`COc1ccc(C(C(=O)NC(C)(C)C)N(Cc2cccnc2)C(=O)CCC(=O)Nc2cc(C)on2)cc1` (centres undefined) gave aSyn UTR inh 10, KLF5 inh -14 and IEC-6 cytotox 2.
Screening O=C(CCN1C(=O)c2ccccc2S1(=O)=O)N1CCN(c2cccc(Cl)c2)CC1 returned aSyn UTR inh -10.
Screening CC(C)CC1Nc2ncnc(N3CCCCC3)c2N(Cc2ccc(Br)cc2)C1=O (centres undefined) returned aSyn UTR inh 19.
For Cn1ncc(Cl)c1C(=O)Nc1nc2ccc(Cl)cc2s1 the results were APP transl inh -99, aSyn UTR inh -198, KLF5 inh -22, IEC-6 cytotox 0, Ba/F3 V617F tox -3 and BaF3 tox 37*.
Screening Cc1cc(NC(=O)Nc2cccc([N+](=O)[O-])c2)no1 returned APP transl inh -8, aSyn UTR inh -50, KLF5 inh -45, IEC-6 cytotox 4, Ba/F3 V617F tox 0 and BaF3 tox 90*.
For CC1(C)CC(=O)C2=C(C1)N(CC1CCCO1)C(=O)C2(O)C(F)(F)F (centres undefined) the results were APP transl inh -7, aSyn UTR inh -8, KLF5 inh -9, IEC-6 cytotox 1, Ba/F3 V617F tox -4 and BaF3 tox 2.
Screening O=C(NCC1CCCO1)c1ccc(NC(=O)c2cccc([N+](=O)[O-])c2)cc1 (centres undefined) returned aSyn UTR inh -1, KLF5 inh -25 and IEC-6 cytotox 4.
`Cc1c(C(=O)NCc2ccc3c(c2)OCO3)oc2ccc(Br)cc12` gave APP transl inh 8, aSyn UTR inh 7, KLF5 inh -9, IEC-6 cytotox -1, Ba/F3 V617F tox -5 and BaF3 tox 0.
`NC(=O)CC(NC(=O)c1ccc(Br)cc1)c1ccc(NC2CCCCCCC2)c([N+](=O)[O-])c1` (centres undefined) gave aSyn UTR inh -3, KLF5 inh -28 and IEC-6 cytotox -5.
O=C(CNS(=O)(=O)c1ccccc1)Nc1ccc(C(F)(F)F)cc1 was read as APP transl inh 68*, aSyn UTR inh -2, KLF5 inh -57, IEC-6 cytotox -3, Ba/F3 V617F tox -2 and BaF3 tox 3.
Screening CCCCOc1ccc(C(=O)NNC(=S)NC(=O)CC)cc1 returned APP transl inh 56*, aSyn UTR inh 85*, KLF5 inh -11, IEC-6 cytotox 3, Ba/F3 V617F tox -1 and BaF3 tox 7.
`CC(C)Sc1nnc(-c2c[nH]c3ccccc23)n1C` gave aSyn UTR inh -111, KLF5 inh -49, IEC-6 cytotox 0, Ba/F3 V617F tox 1 and BaF3 tox 10.
Screening c1ccc(-c2csc3ncnc(NCC4COc5ccccc5O4)c23)cc1 (centres undefined) returned APP transl inh 19, aSyn UTR inh 14, KLF5 inh 3, IEC-6 cytotox 10, Ba/F3 V617F tox 72* and BaF3 tox 71*.
CC(=O)C1=C(O)C(=O)N(Cc2ccccc2)C1c1ccccc1F (centres undefined) was read as APP transl inh -14, aSyn UTR inh 3, KLF5 inh -5, IEC-6 cytotox -4, Ba/F3 V617F tox 1 and BaF3 tox 37*.
Nc1ccc(NC(=O)CCN2CCOCC2)cc1 was read as aSyn UTR inh -5, KLF5 inh -31 and IEC-6 cytotox 0.
CC(C)(C)c1ccc(C(O)CCCN2CCC(C(O)(c3ccccc3)c3ccccc3)CC2)cc1 (centres undefined) was read as APP transl inh 26, aSyn UTR inh 111*, KLF5 inh -3, IEC-6 cytotox 3, Ba/F3 V617F tox 11 and BaF3 tox 13.
`Cc1sc2ncnc(NCC3COc4ccccc4O3)c2c1C` (centres undefined) gave APP transl inh 8, aSyn UTR inh 2, KLF5 inh -6, IEC-6 cytotox 9, Ba/F3 V617F tox 53* and BaF3 tox 73*.
For CCC(C)NCCOCCOc1ccc(Cl)c(C)c1C (centres undefined) the results were APP transl inh -11, aSyn UTR inh -12, KLF5 inh 1, IEC-6 cytotox -2, Ba/F3 V617F tox -1 and BaF3 tox 4.
For CN(C)CCn1cnc2c(c1=N)C(c1ccccc1)c1ccc3ccccc3c1O2 (centres undefined) the results were aSyn UTR inh 90*, KLF5 inh -13 and IEC-6 cytotox 8.
For CCCC(=O)Nc1nnc(S(=O)(=O)N(CC)c2ccc(OC)cc2)s1 the results were aSyn UTR inh 29, KLF5 inh -29 and IEC-6 cytotox 3.
